Assay [1] is described as follows: qHTS for Inhibitors of the Functional Ribonucleoprotein Complex (vRNP) of Lymphocytic Choriomeningitis Arenaviruses (LCMV): Viability assay - alamar blue signal for LCMV Primary Screen (AID 1347085; calls by dose curve; tested in HEK293 reporter line; further: nearly all actives have a fitted effect of over 80% in size; further: potency means the concentration at half of the fitted maximal effect). In general terms: qHTS replaces the single test concentration by a dilution series.
Assay [2] has as its target Nucleoprotein (Lymphocytic choriomeningitis virus (strain Armstrong)) (UniProt P09992). Description: qHTS for Inhibitors of the Functional Ribonucleoprotein Complex (vRNP) of Lymphocytic Choriomeningitis Arenaviruses (LCMV): LCMV Primary Screen - GLuc reporter signal (AID 1347086). Further: nearly all actives have a fitted effect of over 70% in size. Further: potency means the concentration at half of the fitted maximal effect.
Assay [3] in a line: qHTS of pediatric cancer cell lines to identify multiple opportunities for drug repurposing: Primary screen for TC32 cells (AID 1347089; active means well fitted curve in the direction sought with a large enough effect; an effect the other way counts as inactive or inconclusive; further: nearly all actives have a fitted effect of over 60% in size; further: potency means the concentration at half of the fitted maximal effect). An outline of the steps:
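Measured quantity: luminescence from CellTiter-Glo, reflecting metabolically active TC32 cells following 48 h of compound. Curves came straight from multi-point titrations, with 8 or 11 points in primary and 11 in confirmatory screening.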

Assay [4] in a line: qHTS of pediatric cancer cell lines to identify multiple opportunities for drug repurposing: Primary screen for DAOY cells (AID 1347090; active means well fitted curve in the direction sought with a large enough effect; an effect the other way counts as inactive or inconclusive; further: nearly all actives have a fitted effect of over 55% in size; further: potency means the concentration at half of the fitted maximal effect). An outline of the steps: (§1)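 Eight- or eleven-point concentration series, 48 h treatment at 37 degrees C in growth media; readout CellTiter-Glo luminescence. Potency and efficacy were taken from the concentration-response curves.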
Assay [5] can be described thus: qHTS of pediatric cancer cell lines to identify multiple opportunities for drug repurposing: Primary screen for A673 cells (AID 1347092; active means well fitted curve in the direction sought with a large enough effect; an effect the other way counts as inactive or inconclusive; further: nearly all actives have a fitted effect of over 45% in size; further: potency means the concentration at half of the fitted maximal effect). The method, boiled down: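 Cells are plated, rested 5 h, dosed by pintool, incubated 48 h, then lysed with CellTiter-Glo and read by luminescence. DMSO is the neutral control; bortezomib at 2.3 uM final is the positive control.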

The nature of assay [6]: qHTS for Inhibitors of the Functional Ribonucleoprotein Complex (vRNP) of Lassa (LASV) Arenavirus: LASV Primary Screen - GLuc reporter signal (AID 1347082; calls by dose curve; tested in HEK293 reporter line; further: nearly all actives have a fitted effect of over 60% in size; further: potency means the concentration at half of the fitted maximal effect).
Assay [7] can be described thus: qHTS for Inhibitors of the Functional Ribonucleoprotein Complex (vRNP) of Lassa (LASV) Arenavirus: Viability assay - alamar blue signal for LASV Primary Screen (AID 1347083; calls by dose curve; tested in HEK293 reporter line; further: nearly all actives have a fitted effect of over 80% in size; further: potency means the concentration at half of the fitted maximal effect).
The nature of assay [8]: qHTS of pediatric cancer cell lines to identify multiple opportunities for drug repurposing: Primary screen for SJ-GBM2 cells (AID 1347091; active means well fitted curve in the direction sought with a large enough effect; an effect the other way counts as inactive or inconclusive). An outline of the steps: as §1

Each structure is given as a SMILES string. Inconclusive results are not listed. The source made the active and inactive calls. Unless noted, the call rests on the fitted dose curve.

Sequence of Nucleoprotein (Lymphocytic choriomeningitis virus (strain Armstrong)) (P09992 whole entry, looked up): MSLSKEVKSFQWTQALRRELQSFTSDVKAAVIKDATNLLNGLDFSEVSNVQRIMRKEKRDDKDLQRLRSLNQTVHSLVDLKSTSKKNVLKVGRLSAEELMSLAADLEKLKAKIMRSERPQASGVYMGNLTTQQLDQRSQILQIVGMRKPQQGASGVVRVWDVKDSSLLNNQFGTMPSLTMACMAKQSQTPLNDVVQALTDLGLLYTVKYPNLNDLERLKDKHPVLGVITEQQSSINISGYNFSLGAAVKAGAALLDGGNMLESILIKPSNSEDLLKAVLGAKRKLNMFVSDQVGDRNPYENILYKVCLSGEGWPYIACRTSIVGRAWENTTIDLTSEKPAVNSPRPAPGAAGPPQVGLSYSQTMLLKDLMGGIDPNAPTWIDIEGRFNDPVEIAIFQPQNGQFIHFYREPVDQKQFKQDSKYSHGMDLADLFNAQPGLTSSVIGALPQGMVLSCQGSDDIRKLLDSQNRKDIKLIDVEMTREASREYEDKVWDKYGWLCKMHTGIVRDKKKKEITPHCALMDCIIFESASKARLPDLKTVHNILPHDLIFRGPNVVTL

`C[C@](O)(CS(=O)(=O)c1ccc(F)cc1)C(=O)Nc1ccc(C#N)c(C(F)(F)F)c1`: the Potency entry in assay [1], in assay [2] and in assay [3] was “inactive” each time. Also, the Potency is 0.743 µM (active) in assay [4] and 2.96 µM (active) in assay [5].

For the compound `COc1cc2nc(Cl)nc(N)c2cc1OC`, the Potency result in assay [6] and in assay [1] was “inactive” throughout.

In the case of `CN(C)c1ccc2nc3ccc(=[N+](C)C)cc-3sc2c1`, the Potency in assay [6] is 9.68 µM (active); in assay [1], 24.3 µM (active); in assay [2], 6.85 µM (active).

As for `Cc1cccc(C)c1OCC(=O)N[C@@H](Cc1ccccc1)[C@@H](O)C[C@H](Cc1ccccc1)NC(=O)[C@H](C(C)C)N1CCCNC1=O`, the Potency result in assay [6] was “inactive”. Besides, in assay [2], the Potency was 38.5 µM (active).

`CCN(CC)C(=O)[C@@H]1C=C2c3cccc4[nH]cc(c34)C[C@H]2N(C)C1`: the Potency result in assay [6], in assay [1], in assay [2], in assay [3] and in assay [4] was “inactive” throughout. For the same compound, the Potency in assay [5] was 56.6 µM (active).

On to `CCCCCCNC(=O)n1cc(F)c(=O)[nH]c1=O`, for which the Potency entry in assay [6] and in assay [2] was “inactive” throughout. In addition, the Potency in assay [7] was 43.2 µM (active).

Turning to `COc1cc(NS(C)(=O)=O)ccc1Nc1c2ccccc2nc2ccccc12`, the Potency in assay [7] is 2.51 µM (active); in assay [2], 5.62 µM (active).

Consider `COc1cccc2c1C(=O)c1c(O)c3c(c(O)c1C2=O)C[C@@](O)(C(=O)CO)CC3OC1CC(N2CCOC(OC)C2)C(O)C(C)O1` (some centres not stated), for which the figures for the Potency in assay [3], in assay [4] and in assay [5] were 0.0264 µM (active), 0.0422 µM (active) and 0.0266 µM (active), respectively.

With `Nc1cc(C(Cl)=C(Cl)Cl)c(S(N)(=O)=O)cc1S(N)(=O)=O`, the Potency result in assay [6], in assay [7] and in assay [2] was “inactive” in each case.

For the compound `O=C(Nc1cccc2c(=O)cc(-c3nn[nH]n3)oc12)c1ccc(OCCCCc2ccccc2)cc1`, in assay [7], the Potency was 30.6 µM (active).

On to `C[C@]12CC[C@H]3[C@@H](CC[C@@]45O[C@H]4C(O)=C(C#N)C[C@]35C)[C@H]1CC[C@H]2O`, for which the Potency result in assay [6] and in assay [7] was “inactive” each time. The Potency in assay [5] is 18.7 µM (active).

On to `C[C@]12CCC(=O)C=C1CC[C@@H]1[C@H]3CC[C@](C)(O)[C@@]3(C)CC[C@@H]12`, for which the Potency result in assay [6], in assay [7] and in assay [2] was “inactive” in each case.

Turning to `CC(C=CC1=C(C)CCCC1(C)C)=CC=CC(C)=CC(=O)O`, the Potency entry in assay [6] and in assay [2] was “inactive” in each case. For the same compound, the Potency in assay [1] is 0.544 µM (active).

With `Nc1nc(Cl)nc2c1ncn2[C@H]1C[C@H](O)[C@@H](CO)O1`, the Potency entry in assay [6] was “inactive”. Further, in assay [1], the Potency was 8.63 µM (active).

Consider `C=CC[C@@H]1C=C(C)C[C@H](C)C[C@H](OC)[C@H]2O[C@@](O)(C(=O)C(=O)N3CCCC[C@H]3C(=O)O[C@H](C(C)=C[C@@H]3CC[C@H](O)[C@H](OC)C3)[C@@H](C)[C@@H](O)CC1=O)[C@@H](C)C[C@@H]2OC`, for which, in assay [6], the Potency entry is “inactive”. Moreover, the Potency in assay [2] is 30.6 µM (active).

With `COc1cc(C)nc(-n2nc(C)cc2OC)n1`, the Potency entry in assay [6], in assay [7] and in assay [2] was “inactive” each time.

Consider `COc1cc([C@@H]2c3cc4c(cc3[C@@H](O[C@@H]3O[C@@H]5CO[C@@H](c6cccs6)O[C@@H]5[C@H](O)[C@@H]3O)[C@H]3COC(=O)[C@H]23)OCO4)cc(OC)c1O`, for which the Potency in assay [7] was 1.22 µM (active); in assay [1], 1.72 µM (active).

Regarding `O=C(N/N=C/c1ccc([N+](=O)[O-])o1)c1ccc(O)cc1`, the Potency in assay [1] is 25.1 µM (active).

Regarding `Cc1cc(O)c2ccccc2c1O`, the Potency result in assay [6], in assay [1] and in assay [2] was “inactive” each time.

Consider `CCCC(=O)O[C@]1(C(=O)CO)CC[C@H]2[C@@H]3CCC4=CC(=O)CC[C@]4(C)[C@H]3[C@@H](O)C[C@@]21C`, for which the Potency result in assay [6], in assay [7] and in assay [2] was “inactive” each time.

`CCCCOC(=O)c1ccc(N)cc1`: the Potency result in assay [6], in assay [1] and in assay [2] was “inactive” in each case.

On to `N#C[C@H]1C[C@H]2C[C@@H]2N1C(=O)[C@@H](N)C12CC3CC(CC(O)(C3)C1)C2`, for which the Potency entry in assay [6], in assay [7] and in assay [2] was “inactive” in each case.

As to `CCOC(=O)c1ccc(N)cc1`, the Potency result in assay [6] and in assay [2] was “inactive” throughout.

With `CC(=O)N1CCN(c2ccc(OC[C@H]3CO[C@](Cn4ccnc4)(c4ccc(Cl)cc4Cl)O3)cc2)CC1`, the Potency result in assay [7], in assay [1] and in assay [2] was “inactive” each time.

On to `CCCc1ccc(OCC(=O)N2CCN(C(=O)COc3ccc(CCC)cc3OC)CC2)c(OC)c1`, for which the Potency result in assay [1] and in assay [2] was “inactive” in each case.

For the compound `CNC(=O)c1ccccc1Sc1ccc2c(/C=C/c3ccccn3)n[nH]c2c1`, the Potency entry in assay [6], in assay [1] and in assay [2] was “inactive” throughout.

Consider `O=C(NCC1CCCCN1)c1cc(OCC(F)(F)F)ccc1OCC(F)(F)F` (configuration not stated), for which the Potency result in assay [6] and in assay [2] was “inactive” in each case.

Regarding `O=C(O)Cc1ccc(-c2ccccc2)cc1`, the Potency entry in assay [6], in assay [7] and in assay [2] was “inactive” throughout.

With `COc1cccc2c1C(=O)c1c(O)c3c(c(O)c1C2=O)C[C@@](O)(C(=O)CO)C[C@@H]3O[C@H]1C[C@H](N)[C@@H](O)[C@H](C)O1`, the values for the Potency in assay [7], in assay [1] and in assay [2] were 1.09 µM (active), 1.09 µM (active) and 1.37 µM (active), respectively.

`CC(Cc1ccccc1)N(C)Cc1ccco1` (configuration not stated): the Potency entry in assay [6], in assay [7], in assay [3], in assay [4], in assay [8] and in assay [5] was “inactive” in each case.

For `CO[C@H]1C[C@@H]2CC[C@@H](C)[C@@](O)(O2)C(=O)C(=O)N2CCCC[C@@H]2C(=O)O[C@H]([C@H](C)C[C@@H]2CC[C@H](OCCO)[C@H](OC)C2)CC(=O)[C@H](C)C=C(C)[C@@H](O)[C@@H](OC)C(=O)[C@H](C)C[C@H](C)C=CC=CC=C1C`, the Potency in assay [7] was 0.0086 µM (active); in assay [1] it was 0.0769 µM (active); in assay [2], 0.544 µM (active).

For `CN(C)C(=O)COC(=O)Cc1ccc(OC(=O)c2ccc(N=C(N)N)cc2)cc1`, the Potency result in assay [6] and in assay [2] was “inactive” each time.

For `Nc1ncn([C@H]2C[C@H](O)[C@@H](CO)O2)c(=O)n1`, the Potency entry in assay [6] and in assay [2] was “inactive” each time.

As to `Cc1ccccc1C(=O)Nc1ccc(C(=O)N2CCCC(N(C)C)c3ccccc32)cc1` (configuration not stated), the Potency result in assay [6] and in assay [2] was “inactive” throughout.

Turning to `O=C1CN(/N=C/c2ccc([N+](=O)[O-])o2)C(=O)N1`, the Potency result in assay [6], in assay [7] and in assay [2] was “inactive” throughout.

The values above are taken from PubChem BioAssay (NCATS).
